Assay results: PMC7862700, “An all-to-all approach to the identification of sequence-specific readers for epigenetic DNA modifications on cytosine”

Legend:
Assay in all cases: DAPPL (digital affinity profiling via proximity ligation, sequencing); 10 mM Tris-HCl pH 7.5, 50 mM NaCl, 1 mM DTT, 4% glycerol, room temperature, 30 min; GST-TFs on glutathione beads, 16-mer random dsDNA library, 0.1% formaldehyde crosslink after washing; high values mean tight binding
Settings in all cases: protein: recombinant; tags: N-terminal GST; dsDNA, one strand shown
FEV = target: T1, FEV (Homo sapiens, UniProt Q99581 1-238)
T1 sequence: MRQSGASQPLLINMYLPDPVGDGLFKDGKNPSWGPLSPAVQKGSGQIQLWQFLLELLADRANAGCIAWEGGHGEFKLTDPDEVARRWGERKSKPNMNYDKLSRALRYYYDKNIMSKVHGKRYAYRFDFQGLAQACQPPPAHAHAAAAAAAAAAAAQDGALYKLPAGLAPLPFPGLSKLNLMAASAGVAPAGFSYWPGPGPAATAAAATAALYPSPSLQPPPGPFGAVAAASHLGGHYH
Method in brief: (§1)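 Yeast served to express human transcription factors as GST fusions, which were then captured on glutathione beads and labelled with DNA barcodes. Pooled with a tag-only sample, they were incubated with 200 nmole of a 16-mer random double-stranded DNA library for 30 min at room temperature in Tris/NaCl/DTT/glycerol buffer, washed, crosslinked with 0.1% formaldehyde, ligated by proximity, amplified by PCR and sequenced. Dividing each hexamer's read frequency for a factor by its frequency for the tag-only sample gives the binding signal.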

ETV5 = ETV5 (Homo sapiens, UniProt P41161 1-510)
Method in brief: as §1

SPIC = target: T2, SPIC (Homo sapiens, UniProt Q8N5J4 1-248)
T2 sequence: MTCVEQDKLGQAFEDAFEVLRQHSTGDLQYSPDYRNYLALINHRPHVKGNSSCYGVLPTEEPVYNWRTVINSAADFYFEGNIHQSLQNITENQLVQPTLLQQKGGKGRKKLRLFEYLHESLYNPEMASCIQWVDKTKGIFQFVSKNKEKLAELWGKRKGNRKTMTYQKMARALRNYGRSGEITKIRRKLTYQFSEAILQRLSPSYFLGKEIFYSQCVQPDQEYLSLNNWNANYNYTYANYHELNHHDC
Method in brief: as §1

ELF4 = ELF4 (Homo sapiens, UniProt Q99607 1-663)
Method in brief: as §1

ELK4 = target: T3, ELK4 (Homo sapiens, UniProt P28324-2 1-405)
T3 sequence: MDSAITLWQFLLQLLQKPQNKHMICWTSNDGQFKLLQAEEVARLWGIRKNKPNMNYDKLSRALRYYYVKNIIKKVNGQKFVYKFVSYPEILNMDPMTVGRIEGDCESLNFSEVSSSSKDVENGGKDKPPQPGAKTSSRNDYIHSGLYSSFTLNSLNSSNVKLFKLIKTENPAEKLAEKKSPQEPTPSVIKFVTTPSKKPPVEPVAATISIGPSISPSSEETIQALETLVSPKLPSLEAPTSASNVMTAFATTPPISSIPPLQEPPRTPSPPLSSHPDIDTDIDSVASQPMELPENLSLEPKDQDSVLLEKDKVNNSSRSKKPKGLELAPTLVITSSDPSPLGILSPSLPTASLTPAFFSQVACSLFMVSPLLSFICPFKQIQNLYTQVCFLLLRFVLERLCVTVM
Method in brief: as §1

ETV2 = target: T4, ETV2 (Homo sapiens, UniProt O00321 1-342)
T4 sequence: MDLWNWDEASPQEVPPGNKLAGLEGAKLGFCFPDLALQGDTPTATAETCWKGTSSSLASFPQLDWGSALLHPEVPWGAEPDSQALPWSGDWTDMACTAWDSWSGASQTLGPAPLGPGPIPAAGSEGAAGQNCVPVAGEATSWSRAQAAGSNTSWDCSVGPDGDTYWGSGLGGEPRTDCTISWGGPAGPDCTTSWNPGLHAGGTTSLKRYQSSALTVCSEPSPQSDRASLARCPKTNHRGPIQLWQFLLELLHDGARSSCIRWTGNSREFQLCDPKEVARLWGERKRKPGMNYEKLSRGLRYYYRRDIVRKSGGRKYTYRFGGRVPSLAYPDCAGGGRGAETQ
Method in brief: as §1

ELF3 = target: T5, ELF3 (Homo sapiens, UniProt P78545 1-371)
T5 sequence: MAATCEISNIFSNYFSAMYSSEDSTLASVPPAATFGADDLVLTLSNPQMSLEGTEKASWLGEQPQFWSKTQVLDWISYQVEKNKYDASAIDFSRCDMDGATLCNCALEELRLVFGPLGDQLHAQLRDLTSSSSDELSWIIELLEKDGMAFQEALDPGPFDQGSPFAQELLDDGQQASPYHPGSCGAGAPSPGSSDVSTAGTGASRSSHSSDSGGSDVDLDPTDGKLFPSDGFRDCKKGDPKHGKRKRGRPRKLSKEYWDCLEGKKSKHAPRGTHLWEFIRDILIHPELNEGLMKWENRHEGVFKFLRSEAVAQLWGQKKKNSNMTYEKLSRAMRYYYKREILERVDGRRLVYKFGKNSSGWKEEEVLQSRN
Method in brief: as §1

ETV1 = ETV1 (Homo sapiens, UniProt P50549 1-477)
Method in brief: as §1

ERF = target: T6, ERF (Homo sapiens, UniProt P50548 1-548)
T6 sequence: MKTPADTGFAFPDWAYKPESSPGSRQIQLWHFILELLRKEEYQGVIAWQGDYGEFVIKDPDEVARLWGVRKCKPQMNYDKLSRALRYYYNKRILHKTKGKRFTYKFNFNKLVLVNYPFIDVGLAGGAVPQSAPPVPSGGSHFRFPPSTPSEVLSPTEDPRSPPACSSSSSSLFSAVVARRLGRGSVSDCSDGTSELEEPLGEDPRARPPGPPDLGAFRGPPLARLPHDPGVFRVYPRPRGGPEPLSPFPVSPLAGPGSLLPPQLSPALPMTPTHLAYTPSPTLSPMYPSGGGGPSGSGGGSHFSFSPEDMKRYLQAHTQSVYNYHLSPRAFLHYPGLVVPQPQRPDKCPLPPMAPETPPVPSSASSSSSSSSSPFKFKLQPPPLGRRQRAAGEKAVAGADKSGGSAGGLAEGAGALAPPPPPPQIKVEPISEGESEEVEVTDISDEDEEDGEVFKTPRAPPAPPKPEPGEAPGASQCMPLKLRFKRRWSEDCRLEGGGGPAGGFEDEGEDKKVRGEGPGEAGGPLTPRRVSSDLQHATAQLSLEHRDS
Method in brief: as §1

ETV3L = target: T7, ETV3L (Homo sapiens, UniProt Q6ZN32 1-361)
T7 sequence: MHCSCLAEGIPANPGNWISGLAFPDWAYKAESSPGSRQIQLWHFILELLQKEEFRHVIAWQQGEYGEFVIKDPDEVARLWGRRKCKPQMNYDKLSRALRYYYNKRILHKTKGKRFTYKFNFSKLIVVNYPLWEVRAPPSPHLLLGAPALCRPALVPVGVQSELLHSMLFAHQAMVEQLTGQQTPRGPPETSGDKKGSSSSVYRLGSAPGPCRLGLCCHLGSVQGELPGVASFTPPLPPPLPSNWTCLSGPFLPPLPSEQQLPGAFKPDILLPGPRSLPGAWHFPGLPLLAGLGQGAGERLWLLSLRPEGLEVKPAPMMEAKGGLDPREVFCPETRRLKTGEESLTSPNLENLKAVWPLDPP
Method in brief: as §1

ETS2 = target: T8, ETS2 (Homo sapiens, UniProt P15036 1-469)
T8 sequence: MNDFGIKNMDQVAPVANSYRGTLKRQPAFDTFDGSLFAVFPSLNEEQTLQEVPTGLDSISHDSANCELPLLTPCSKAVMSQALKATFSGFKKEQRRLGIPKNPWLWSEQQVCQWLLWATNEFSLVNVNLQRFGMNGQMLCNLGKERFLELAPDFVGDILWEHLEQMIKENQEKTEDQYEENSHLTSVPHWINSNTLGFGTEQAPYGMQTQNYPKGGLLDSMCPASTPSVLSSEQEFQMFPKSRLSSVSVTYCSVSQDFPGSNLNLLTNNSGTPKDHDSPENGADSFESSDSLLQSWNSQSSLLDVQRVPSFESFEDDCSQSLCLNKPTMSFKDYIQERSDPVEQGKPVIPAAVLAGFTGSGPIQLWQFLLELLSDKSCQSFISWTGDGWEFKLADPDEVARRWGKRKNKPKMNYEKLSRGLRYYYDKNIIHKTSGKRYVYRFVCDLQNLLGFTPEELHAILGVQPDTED
Method in brief: as §1

SPDEF = target: T9, SPDEF (Homo sapiens, UniProt O95238 1-335)
T9 sequence: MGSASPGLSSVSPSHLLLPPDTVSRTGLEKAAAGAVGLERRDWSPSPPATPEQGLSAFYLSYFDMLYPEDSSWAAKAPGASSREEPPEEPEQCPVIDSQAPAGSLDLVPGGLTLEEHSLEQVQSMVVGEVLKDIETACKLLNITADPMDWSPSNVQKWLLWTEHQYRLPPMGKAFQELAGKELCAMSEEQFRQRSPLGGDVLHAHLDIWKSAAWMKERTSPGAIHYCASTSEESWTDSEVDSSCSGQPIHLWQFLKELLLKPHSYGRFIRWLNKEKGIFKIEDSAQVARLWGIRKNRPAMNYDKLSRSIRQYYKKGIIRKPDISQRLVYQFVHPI
Method in brief: as §1

ETV7 = target: T10, ETV7 (Homo sapiens, UniProt Q9Y603 1-341)
T10 sequence: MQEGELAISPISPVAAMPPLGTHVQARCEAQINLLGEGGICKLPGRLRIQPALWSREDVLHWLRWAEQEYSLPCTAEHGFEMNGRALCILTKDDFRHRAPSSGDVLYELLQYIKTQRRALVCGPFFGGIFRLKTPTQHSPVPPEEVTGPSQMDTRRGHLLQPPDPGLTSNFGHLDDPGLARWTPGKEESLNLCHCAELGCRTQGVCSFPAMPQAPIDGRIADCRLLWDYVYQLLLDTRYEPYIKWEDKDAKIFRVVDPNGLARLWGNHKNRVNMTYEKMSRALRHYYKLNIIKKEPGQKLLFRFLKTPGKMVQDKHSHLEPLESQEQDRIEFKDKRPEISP
Method in brief: as §1

ELF5 = target: T11, ELF5 (Homo sapiens, UniProt Q9UKW6-2 1-255)
T11 sequence: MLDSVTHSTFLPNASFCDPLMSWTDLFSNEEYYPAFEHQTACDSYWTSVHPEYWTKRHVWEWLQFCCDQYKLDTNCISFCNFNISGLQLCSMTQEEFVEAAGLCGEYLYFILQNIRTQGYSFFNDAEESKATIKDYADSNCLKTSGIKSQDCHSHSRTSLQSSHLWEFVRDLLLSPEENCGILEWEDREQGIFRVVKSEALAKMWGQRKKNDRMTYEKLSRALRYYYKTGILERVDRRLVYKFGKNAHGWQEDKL
Method in brief: as §1

ETV3 = target: T12, ETV3 (Homo sapiens, UniProt P41162-2 1-143)
T12 sequence: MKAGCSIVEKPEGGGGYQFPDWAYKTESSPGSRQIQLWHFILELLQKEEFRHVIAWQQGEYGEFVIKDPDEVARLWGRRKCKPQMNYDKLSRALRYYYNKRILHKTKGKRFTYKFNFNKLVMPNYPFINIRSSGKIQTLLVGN
Method in brief: as §1

ETV6 = ETV6 (Homo sapiens, UniProt P41212 1-452)
Method in brief: as §1

ETV6, sequence (P41212 whole entry): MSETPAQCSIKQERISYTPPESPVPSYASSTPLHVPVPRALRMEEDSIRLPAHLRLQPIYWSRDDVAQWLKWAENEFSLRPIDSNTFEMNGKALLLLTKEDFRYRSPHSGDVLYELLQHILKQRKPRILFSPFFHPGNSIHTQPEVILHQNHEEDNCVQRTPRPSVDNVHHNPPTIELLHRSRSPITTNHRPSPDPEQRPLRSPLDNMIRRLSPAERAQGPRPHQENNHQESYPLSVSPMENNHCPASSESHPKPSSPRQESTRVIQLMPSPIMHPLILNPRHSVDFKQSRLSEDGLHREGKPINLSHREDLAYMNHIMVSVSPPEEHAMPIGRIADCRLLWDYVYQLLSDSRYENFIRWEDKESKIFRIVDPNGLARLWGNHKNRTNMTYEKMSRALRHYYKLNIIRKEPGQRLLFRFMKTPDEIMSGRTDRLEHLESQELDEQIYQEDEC
ETV1, sequence (P50549 whole entry): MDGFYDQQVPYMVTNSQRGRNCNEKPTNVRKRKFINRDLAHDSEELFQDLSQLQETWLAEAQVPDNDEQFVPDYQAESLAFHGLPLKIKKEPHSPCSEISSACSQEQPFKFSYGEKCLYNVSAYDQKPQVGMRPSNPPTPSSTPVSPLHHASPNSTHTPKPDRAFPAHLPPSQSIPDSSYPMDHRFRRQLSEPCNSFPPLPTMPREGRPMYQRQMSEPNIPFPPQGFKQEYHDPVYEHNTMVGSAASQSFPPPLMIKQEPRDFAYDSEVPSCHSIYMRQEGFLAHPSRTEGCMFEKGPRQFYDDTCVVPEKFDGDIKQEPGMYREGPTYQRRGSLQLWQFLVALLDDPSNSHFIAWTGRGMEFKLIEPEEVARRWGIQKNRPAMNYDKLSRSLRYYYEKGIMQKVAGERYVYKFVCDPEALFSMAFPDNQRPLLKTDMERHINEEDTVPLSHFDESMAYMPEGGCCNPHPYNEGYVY
ELF4, sequence (Q99607 whole entry): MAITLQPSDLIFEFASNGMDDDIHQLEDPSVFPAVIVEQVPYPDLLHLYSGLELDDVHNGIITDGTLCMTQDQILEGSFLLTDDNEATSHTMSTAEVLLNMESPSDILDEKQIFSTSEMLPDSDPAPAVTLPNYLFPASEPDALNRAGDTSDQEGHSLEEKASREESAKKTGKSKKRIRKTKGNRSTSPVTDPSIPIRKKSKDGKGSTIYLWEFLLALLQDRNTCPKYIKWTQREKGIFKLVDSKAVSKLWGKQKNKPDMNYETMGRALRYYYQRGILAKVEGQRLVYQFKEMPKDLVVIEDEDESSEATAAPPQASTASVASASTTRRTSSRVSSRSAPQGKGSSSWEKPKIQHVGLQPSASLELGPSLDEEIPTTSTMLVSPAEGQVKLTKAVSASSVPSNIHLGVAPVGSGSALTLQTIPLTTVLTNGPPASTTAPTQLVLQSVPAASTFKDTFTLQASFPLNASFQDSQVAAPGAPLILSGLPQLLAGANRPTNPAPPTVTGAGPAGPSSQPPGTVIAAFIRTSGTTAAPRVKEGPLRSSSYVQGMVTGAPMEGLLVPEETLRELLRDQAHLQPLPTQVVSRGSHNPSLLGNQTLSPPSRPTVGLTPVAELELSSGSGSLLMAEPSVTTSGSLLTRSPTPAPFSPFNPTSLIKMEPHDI
ETV5, sequence (P41161 whole entry): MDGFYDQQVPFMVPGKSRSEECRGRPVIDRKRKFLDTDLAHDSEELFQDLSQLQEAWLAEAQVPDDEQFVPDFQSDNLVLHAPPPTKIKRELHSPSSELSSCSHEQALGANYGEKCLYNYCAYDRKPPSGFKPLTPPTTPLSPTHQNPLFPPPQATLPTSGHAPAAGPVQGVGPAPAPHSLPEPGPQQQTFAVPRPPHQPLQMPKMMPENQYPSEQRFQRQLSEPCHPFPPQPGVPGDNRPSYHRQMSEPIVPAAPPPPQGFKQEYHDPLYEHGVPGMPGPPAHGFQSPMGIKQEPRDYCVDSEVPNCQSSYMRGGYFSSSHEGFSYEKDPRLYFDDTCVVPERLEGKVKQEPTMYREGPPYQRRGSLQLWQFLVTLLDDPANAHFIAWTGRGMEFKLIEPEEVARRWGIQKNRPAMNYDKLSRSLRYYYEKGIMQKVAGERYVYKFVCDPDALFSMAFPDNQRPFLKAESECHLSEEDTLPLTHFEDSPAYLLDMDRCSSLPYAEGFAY

Row | Sequence | binding signal (FEV) | binding signal (ETV5) | binding signal (SPIC) | binding signal (ELF4) | binding signal (ELK4) | binding signal (ETV2) | binding signal (ELF3) | binding signal (ETV1) | binding signal (ERF) | binding signal (ETV3L) | binding signal (ETS2) | binding signal (SPDEF) | binding signal (ETV7) | binding signal (ELF5) | binding signal (ETV3) | binding signal (ETV6)
1 | CTCACC | 1.2 fold enrichment (6-mer frequency, TF over GST control) | 1.16 fold enrichment (6-mer frequency, TF over GST control) | 1.25 fold enrichment (6-mer frequency, TF over GST control) | 1.28 fold enrichment (6-mer frequency, TF over GST control) | 1.2 fold enrichment (6-mer frequency, TF over GST control) | 1.17 fold enrichment (6-mer frequency, TF over GST control) | 1.33 fold enrichment (6-mer frequency, TF over GST control) | 1.25 fold enrichment (6-mer frequency, TF over GST control) | 1.33 fold enrichment (6-mer frequency, TF over GST control) | 1.16 fold enrichment (6-mer frequency, TF over GST control) | 1.11 fold enrichment (6-mer frequency, TF over GST control) | 1.12 fold enrichment (6-mer frequency, TF over GST control) | 1.06 fold enrichment (6-mer frequency, TF over GST control) | 1.15 fold enrichment (6-mer frequency, TF over GST control) | 1.14 fold enrichment (6-mer frequency, TF over GST control) | 1.08 fold enrichment (6-mer frequency, TF over GST control)
2 | GCCCTC | 1.18 fold enrichment (6-mer frequency, TF over GST control) | 1.12 fold enrichment (6-mer frequency, TF over GST control) | 1.26 fold enrichment (6-mer frequency, TF over GST control) | 1.3 fold enrichment (6-mer frequency, TF over GST control) | 1.1 fold enrichment (6-mer frequency, TF over GST control) | 1.27 fold enrichment (6-mer frequency, TF over GST control) | 1.18 fold enrichment (6-mer frequency, TF over GST control) | 1.18 fold enrichment (6-mer frequency, TF over GST control) | 1.26 fold enrichment (6-mer frequency, TF over GST control) | 1.09 fold enrichment (6-mer frequency, TF over GST control) | 1.24 fold enrichment (6-mer frequency, TF over GST control) | 1.08 fold enrichment (6-mer frequency, TF over GST control) | 1.22 fold enrichment (6-mer frequency, TF over GST control) | 1.1 fold enrichment (6-mer frequency, TF over GST control) | 1.17 fold enrichment (6-mer frequency, TF over GST control) | 1.05 fold enrichment (6-mer frequency, TF over GST control)
